# PubChem BioAssay AID1259415 (National Center for Advancing Translational Sciences (NCATS), 2018)
# In all, about 410,000 compounds went through this assay and about 18,000 (4.4%) were called active. Another 7% or so got no clear call; they are omitted. No stated cut-off is given here; in the data, active means activity change below about -60%; inconclusive means no clear call, values can overlap the other calls; inactive means above about -39%. Many of the other results were omitted from the sample, so actives are more common in it than they were.
# Assay: qHTS Assay for inhibitors of the human cytomegalovirus (HCMV)
# Details: HFF cells, HCMV-luciferase reporter, 72 h; at 57.5 µM; stronger effect = lower value
# How it was run: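 Cell-based, HFFs, 1000 cells/well, 16 h 37C; cpds in DMSO + HCMV-luc, MOI 1 PFU/cell; 72 h 37C; OneGlo luminescence after 5 min RT; norm. to buffer vs Salinomycin 10uM.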
# On the % scale 0 is the no-effect control and ±100 the full control effect.
row,Structure (SMILES),"activity change, negative = inhibition"
1,COC(=O)C(c1ccccc1)N1CCCCCC1 (configuration not stated),-22.2% (inactive)
2,COc1ccccc1OCCC(=O)OCC(=O)NCc1ccccc1,14.2% (inactive)
3,COc1cccc(CCNC(=O)c2cccc(NC(=O)C3=C(C)OCCS3)c2)c1,-34.7% (inactive)
4,Fc1ccc(C(Nc2ccc(Cl)c(C(F)(F)F)c2)c2nnc(-c3ccccc3)o2)cc1 (configuration not stated),-0.379% (inactive)
5,Cn1cc(/C=C/c2nc3ccccc3c(=O)n2-c2ccccc2)c2ccccc21,31.9% (inactive)
6,O=C(CCCN1C(=O)C(c2ccccc2)Oc2cccnc21)Nc1ccccc1Br (configuration not stated),4.91% (inactive)
7,CCSc1nsc(NC(=O)Nc2cccc(C(C)=O)c2)n1,-74.9% (active)
8,CCOc1ccccc1C(=O)NCC(c1ccc(N(C)C)cc1)N1CCCC1 (configuration not stated),-6.83% (inactive)
9,CCOc1ccc(-c2cc(C)[n+](CCN(CC)CC)c(-c3ccc(OCC)cc3)c2)cc1,-97.6% (active)
10,COc1cc(OC)c(C(=O)NNC(=O)c2ccccc2-n2cccc2)cc1OC,-25.6% (inactive)
11,CCN(CC(=O)NC(=O)NCc1ccccc1)Cc1nc2ccccc2c(=O)[nH]1,5.98% (inactive)
12,O=C(Nc1ccc2nc(SCC(=O)N3CCc4ccccc43)sc2c1)c1ccccc1F,26.3% (inactive)
13,CCN(C(=O)COC(=O)c1c(C)nn(-c2ccccc2)c1Cl)c1c(N)n(Cc2ccccc2)c(=O)[nH]c1=O,-3.2% (inactive)
14,CCN(CC)c1ccc(NC(=O)CN2CCN(c3ccccn3)CC2)cc1,28.5% (inactive)
15,Cc1ccc(Nc2c3c(nc4ccccc24)CCC3)cc1,-74.2% (active)
16,CCOC(=O)c1c(CC(C)C)csc1/N=C/C1=C(O)CCCC1=O,-98.2% (active)
17,COc1ccc(CCNC(=O)Cn2c(=O)n(-c3ccccc3)c(=O)c3c(C)c(C)sc32)cc1OC,-11.6% (inactive)
18,COc1cccc(NC(=O)Nc2ccc3c(c2)N(C)C(=O)c2ccccc2S3)c1,-33.9% (inactive)
19,COc1ccc(/C=C(\C#N)C(=O)OCC(=O)N(C)C2CCS(=O)(=O)C2)cc1 (configuration not stated),-87.3% (active)
20,COc1ccc(NC(=O)NC(C)c2c(-n3cccc3)sc(C)c2C)cc1OC (configuration not stated),-77.2% (active)
21,CCC(=O)N1c2ccccc2CC1C(=O)N1CCN(c2ccccc2)CC1 (configuration not stated),2.26% (inactive)
22,COc1ccc(C(=O)Nc2ccc(-n3nncc3-c3ccccc3)cc2)cc1OC,-6.64% (inactive)

row,Structure (SMILES),"activity change, negative = inhibition"
1,Cc1cccc(N2CCN(C(=O)c3cc4c(=O)[nH]c5ccccc5c4n3C)CC2)c1C,-65.2% (active)
2,CCn1cc(C(=O)OCC(=O)Nc2cc(C)cc(C)c2)c(=O)c2ccc(C)nc21,-39.2% (inactive)
3,CCN(CCCNC(=O)c1cc(Nc2ccc(OC)cc2)nc2ccccc12)c1cccc(C)c1,-61.5% (active)
4,Clc1ccccc1CSc1nncn2c1cc1occc12,-18.9% (inactive)
5,COc1ccc(S(=O)(=O)N2CCCCC2c2cc(C(=O)NCc3ccc(F)cc3)no2)cc1 (configuration not stated),-15% (inactive)
6,O=C(CSc1nc(=O)n2ccccc2n1)Nc1ccc2c(c1)OCCO2,-0.0406% (inactive)
7,CN(c1ccc(C(=O)N2CCc3ccccc3C2)cc1)S(C)(=O)=O,5.34% (inactive)
8,COC(=O)CN1C(=O)CSc2ccc(S(=O)(=O)Nc3cc(C)ccc3C)cc21,-71.2% (active)
9,CC(C)NC(=O)c1nnc2n1CCN(C(=O)C1(c3ccc(Cl)cc3)CCCC1)C2,-2.1% (inactive)
10,O=C(O)CSc1nccn1-c1cccc(Cl)c1,-24.9% (inactive)
11,CC(C)(C)OC(=O)NNc1c2ccccc2nc2ccccc12,-89.2% (active)
12,COc1ccc(CNC(=O)c2ccc3c(O)c(S(=O)(=O)c4ccccc4)c(=O)[nH]c3c2)cc1,6.38% (inactive)
13,CCCCCn1c(=O)[nH]c2cc(C(=O)NCCN(C)CCCC)ccc2c1=O,-33.3% (inactive)
14,O=C(Cc1ccccc1)N1CCN(C2CCCCCC2)CC1,31.1% (inactive)
15,CCN(CC)c1ccc(NC(=O)Cn2nc3c(cc2=O)CCCC3)c(C)c1,-12.7% (inactive)
16,CCCC(=O)Nc1ccc2oc(-c3ccc(O)c(Br)c3)nc2c1,94.7% (inactive)
17,Cc1ccn2c(Nc3ccc4c(c3)OCCO4)c(-c3ccc(C)s3)nc2c1,10.7% (inactive)
18,O=C(CSc1oc(-c2ccco2)nc1S(=O)(=O)c1ccccc1)c1ccc(Cl)cc1,-17.5% (inactive)
19,COc1cccc(C(=O)Nc2c3c(nn2-c2cccc(C)c2C)CS(=O)(=O)C3)c1OC,-4.86% (inactive)
20,COc1ccc(S(=O)(=O)N(C)CC(=O)Nc2ccc3c(c2)OCCO3)cc1OC,51.4% (inactive)
21,Cc1cc(=O)oc2cc(OC(C)C(=O)Nc3ccc(N4CCOCC4)cc3)ccc12 (configuration not stated),5.98% (inactive)
22,Cc1cc(NS(=O)(=O)c2ccc(NC(=O)c3ccccc3C)cc2)nc(C)n1,-5.8% (inactive)

row,Structure (SMILES),"activity change, negative = inhibition"
1,CCCOC(=O)c1c(NC(=O)c2cnn3c2NC(c2ccccc2)CC3C(F)(F)F)sc2c1CCCC2 (configuration not stated),-29.2% (inactive)
2,COc1ccc(OCCCn2c(C3CC(=O)N(c4ccc(F)cc4)C3)nc3ccccc32)cc1 (configuration not stated),-13% (inactive)
3,Cc1ccc(CCNC(=O)CN2C(=O)CSc3ccc(S(=O)(=O)N4CCOCC4)cc32)cc1,-26.9% (inactive)
4,CCN(C(=O)c1ccc(Br)cc1)c1ccccc1,7.23% (inactive)
5,O=C(Cn1c(=O)n(-c2ccc(F)cc2)c(=O)c2sc3ccccc3c21)NC1CCCC1,-5.96% (inactive)
6,CC(=O)Nc1ccc(NC(=O)CSc2nnc(C3CC3)n2-c2ccccc2)cc1,0% (inactive)
7,C=CCNC(=S)/N=c1/ccccn1Cc1ccccc1,-98.8% (active)
8,CCC(CC)C(=O)Nc1ccc(S(=O)(=O)Nc2nccs2)cc1,-32.7% (inactive)
9,CCn1c2ccccc2c2nnc(N3CCN(c4cc(C)ccc4C)CC3)nc21,-34% (inactive)
10,Cc1cccc(Cn2c(=O)n(CCC(=O)NCCc3ccc(Cl)cc3)c(=O)c3sccc32)c1,-10.1% (inactive)
11,CCc1cccc(C)c1Nc1c(-c2ccc(N(C)C)cc2)nc2ncccn12,-14.5% (inactive)
12,CCC(C)(C)n1nnnc1C(c1cccs1)N1CCN(c2nc3ccccc3s2)CC1 (configuration not stated),-76.3% (active)
13,Cn1c(SCc2c(F)cccc2Cl)nnc1-c1cnccn1,-2.73% (inactive)
14,O=C(Nc1ccccc1)N1CCC(C(=O)N2CCN(Cc3ccccc3)CC2)CC1,0% (inactive)
15,CC12CCC3C(CCC4CC(=O)CCC43C)C1CC(=NO)C2=O (configuration not stated),16.3% (inactive)
16,O=C(CCNC(=O)c1ccc(Cl)cc1)NC1CCCc2ccccc21 (configuration not stated),-82% (active)
17,Clc1ccc2nc(-c3ccccc3)nc(C(Cl)Cl)c2c1,-78.3% (active)
18,O=C(CCS(=O)(=O)c1cc(Br)cc2c1N(C(=O)C1CC1)CC2)Nc1ccc(Br)cc1F,-5.42% (inactive)
19,CCOc1ccccc1CNC(=O)Nc1cn(CC(C)C)c(=O)c2ccccc12,-2.27% (inactive)
20,CCOc1ccc(N2C(=O)Nc3ccccc3C2(O)C(=O)NCc2ccco2)cc1 (configuration not stated),14.9% (inactive)
21,Cc1cccc(NS(=O)(=O)c2cc(Cl)ccc2Cl)n1,-15.4% (inactive)
22,CCOC(=O)c1c(-c2ccc(OC)cc2)oc2ccc(OCc3ccc(C(=O)OC)cc3)cc12,-6.67% (inactive)

row,Structure (SMILES),"activity change, negative = inhibition"
1,CCN1C(=O)c2ccccc2S(=O)c2ccc(C(=O)NCc3ccc(F)cc3)cc21 (configuration not stated),6.08% (inactive)
2,CN(Cc1ccccc1)C(=O)c1cn(C)c2ccc(S(=O)(=O)N(C)C3CCCCC3)cc2c1=O,13.4% (inactive)
3,CC(C)Oc1ccccc1C(=O)NC(CO)C(=O)O (configuration not stated),0.22% (inactive)
4,Cc1cccc(NC(=O)C2CCCN2S(=O)(=O)c2cccc3nsnc23)c1C (configuration not stated),31.6% (inactive)
5,C/C(=N\NC(=O)NC1CCCCC1)c1ccc(OC(F)F)cc1OC(F)F,-36.3% (inactive)
6,CCC(=O)N1CCc2cc(CNS(=O)(=O)c3ccc(Br)s3)ccc21,-28.1% (inactive)
7,CCOc1ccc2c(=O)c(-c3ccc4c(c3)OCCCO4)c(C)oc2c1,20.1% (inactive)
8,COc1ccc(OCC(O)CNC(=O)Nc2ccc(Cl)cc2)cc1 (configuration not stated),-6.88% (inactive)
9,Cc1ccc(-c2nnc(Nc3ccc(OCC(N)=O)cc3)c3ccccc23)cc1S(=O)(=O)NCC1CCCO1 (configuration not stated),-19.2% (inactive)
10,COc1ccc(NC(=O)CCNS(=O)(=O)c2ccc3c(c2)CCCC(=O)N3)cc1Cl,-20.5% (inactive)
11,O=C(NC1CC(=O)N(c2ccccc2)C1)c1ccco1 (configuration not stated),43.8% (inactive)
12,COC(=O)c1ccc(/C=N/OCC(=O)Nc2cc(F)ccc2F)cc1,36.6% (inactive)
13,CC(NC(=O)COc1cccnc1[N+](=O)[O-])c1ccc(Cl)cc1Cl (configuration not stated),-23.4% (inactive)
14,CSc1nc(=O)c2c(n1C)NC(=O)CC2c1ccccc1OC(C)C (configuration not stated),-11% (inactive)
15,Nc1c(C(=O)OCC(=O)Nc2ccc(OC(F)F)cc2)[nH]c(=O)[nH]c1=O,-34.6% (inactive)
16,Cc1cc(NC(=O)CN2C(=O)NC(CC(C)C)C2=O)no1 (configuration not stated),3.09% (inactive)
17,CC(=O)NC(Cc1ccc(F)c(F)c1)C(=O)NC1CCN(c2nnnn2-c2ccccc2)CC1 (configuration not stated),-16% (inactive)
18,NC(c1csc(NC(=O)Nc2ccccc2Oc2ccccc2)n1)c1ccccc1Cl (configuration not stated),-24.7% (inactive)
19,CCCCNC(=O)C(C)N(CCN(C)C)C(=O)CCCN1C(=O)NC(c2ccc(Cl)cc2)C(C(=O)OCc2ccccc2)=C1C (configuration not stated),-68% (active)
20,COc1cc(OC)c2c(c1)OC(=O)CC2c1cc(OC)c(OC)c(OC)c1 (configuration not stated),-7.37% (inactive)
21,O=c1c2ccccc2nc2n1C(CSCc1ccccc1)CS2 (configuration not stated),-74.9% (active)
